SMN2 splice enh – qHTS Assay for Enhancers of SMN2 Splice Variant Expression; HEK293 SMN2-luciferase splicing reporter, luminescence, 30-36 h; Potency, µM (series often up to 46.1 µM), hits mostly activators; hit rate 2.8% among 210,000; also: nearly all actives have a fitted effect of over 55% in size
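HEK293 cells carry an SMN2 […]–luciferase reporter in which exon 7 inclusion puts luciferase in frame. Cells were plated 10-12 h before compound addition, then incubated 30-36 h at 37C. ONE-Glo luminescence was read; sodium butyrate at 4.5 mM final served as control.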
FLuc modulator – qHTS profiling assay for firefly luciferase inhibitor/activator using purifed enzyme and Km concentrations of substrates (counterscreen for miR-21 project); hit rate 6.9% among 360,000; Luciferin 4-monooxygenase (Photinus pyralis), P08659; Potency, µM (top dose mostly 57.5 µM), usual class: inhibitors; purified FLuc, Km substrates, luminescence inhibition; also: nearly all actives have a fitted effect of over 55% in size
Target sequence (P08659 whole entry, looked up): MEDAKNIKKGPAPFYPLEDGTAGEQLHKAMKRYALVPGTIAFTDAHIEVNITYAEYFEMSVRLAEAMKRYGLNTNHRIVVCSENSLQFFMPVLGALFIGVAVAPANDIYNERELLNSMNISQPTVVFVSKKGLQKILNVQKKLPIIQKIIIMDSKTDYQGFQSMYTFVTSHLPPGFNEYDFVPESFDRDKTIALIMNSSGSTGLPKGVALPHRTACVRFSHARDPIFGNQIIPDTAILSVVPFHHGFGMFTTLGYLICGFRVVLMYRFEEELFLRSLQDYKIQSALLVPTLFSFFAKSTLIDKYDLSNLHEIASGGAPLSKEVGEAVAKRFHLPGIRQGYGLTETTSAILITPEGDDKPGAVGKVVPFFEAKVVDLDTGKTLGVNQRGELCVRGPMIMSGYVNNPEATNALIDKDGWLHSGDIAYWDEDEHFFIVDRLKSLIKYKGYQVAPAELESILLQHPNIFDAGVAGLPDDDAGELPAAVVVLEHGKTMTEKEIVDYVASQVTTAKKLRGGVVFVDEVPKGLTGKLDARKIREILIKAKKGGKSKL
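Purified P. pyralis luciferase (10nM final) with 10uM D-luciferin and 10uM ATP (Km levels) in 50mM Tris acetate pH 7.5, 10mM Mg acetate, 0.01% Tween-20, 0.05% BSA; qHTS 6-point titration, ~60 µM downward; luminescence read.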
Rab9 prom act – qHTS Assay for Rab9 Promoter Activators. Potency, µM (series often up to 9.22 µM), hits mostly activators. hit rate 2.8% among 320,000. Huh7 Rab9 promoter-luciferase reporter, luminescence, 24 h. AID 485297, 2010; also: nearly all actives have a fitted effect of over 60% in size
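Huh7 reporter line, Rab9 promoter upstream of luciferase. Compound exposure 24 h at 37 °C in reduced-serum medium with 10% FBS. Read-out: luminescence.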
Luc counter – Counterscreen for Luciferase (Kinase-Glo TM) Inhibition | hit rate 0.28% among 200,000 | Kinase-Glo luciferase, ATP luminescence, 8 min | Luciferin 4-monooxygenase (Photuris pensylvanica), Q27757 | Potency, µM (doses to about 38.3 µM), actives largely listed as inhibitors; also: nearly all actives have a fitted effect of over 60% in size
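Luminescence was the read-out, taken after 8-minute incubation at ambient temperature. Luciferase turned over luciferin with 10 uM ATP in imidazole pH 7.2 buffer containing KCl, MgCl2, Tween 20 and BSA.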
ELG1 genotoxic – qHTS screen for small molecules that induce genotoxicity in human embryonic kidney (HEK293T) cells expressing luciferase-tagged ELG1; AID 504466, 2011; hit rate 1.3% among 330,000; Potency, µM (top dose mostly 46 µM), usual class: activators; HEK293T ELG1-luciferase reporter, luminescence, 16 h; also: nearly all actives have a fitted effect of over 60% in size
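16 hr compound incubation (37 °C, 5% CO2) of HEK293T cells carrying luciferase-tagged ELG1; luciferase then measured by ONE-Glo luminescence after 30 min at RT.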
NPC1 prom act – qHTS Assay for NPC1 Promoter Activators | Huh7 NPC1 promoter luciferase reporter, 24 h | Potency, µM (top dose mostly 9.22 µM), usual class: activators | AID 485313, 2010 | hit rate 2.4% among 320,000; also: nearly all actives have a fitted effect of over 60% in size
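Quantitative HTS used a cell-based reporter: Huh7 cells stably bearing the NPC1 promoter upstream of luciferase were treated with compounds for 24 h, and promoter activation was read as luminescence.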
Hits are given with their value; – = inactive; ? = inconclusive; · = no result given; [ ] = another dose, or the depositor's remark. Sampled rows, rich in hits. Any-hit rate of the full collection: about 7.5%. Calls follow the shape of the dose curve; as a rule, active = well fitted curve in the direction sought with a large enough effect; inconclusive = small, poorly fitted or top-dose-only effect, or another doubt; inactive = no such curve, though single readings can be large; an effect the other way counts as inactive or inconclusive.

SMILES	SMN2 splice enh	FLuc modulator	Rab9 prom act	Luc counter	ELG1 genotoxic	NPC1 prom act
COc1ccc(C(=O)NNC2=NS(=O)(=O)c3ccccc32)cc1OC	·	15µM	–	·	–	–
O=C(CNC(=O)c1ccc(F)cc1)c1ccc(Cl)cc1	·	9.5µM	1.6µM	·	?	4µM
Cc1ccc(N2C(=O)CCC(C(=O)O)C2c2cccs2)cc1 (stereo unspecified)	·	–	–	·	–	–
Cc1cc(SCC(=O)Nc2nsc(-c3ccc(C(C)(C)C)cc3)n2)nc2ccccc12	14µM	·	·	·	·	·
COc1ccc(S(=O)(=O)N2CCC(C(=O)NCCC(=O)Nc3ccc(Cl)cc3)CC2)cc1	·	–	–	·	–	–
COc1cccc(-c2nccc(NCc3cccc(C)c3)n2)c1	11µM	·	·	–	·	·
Cc1cc2c(cc1S(=O)(=O)Nc1cccc(Cl)c1C)OCCN2C	·	–	·	·	·	·
CCOc1ccc(-c2nnc(-c3ccccc3)o2)cc1	0.562µM	1.07µM	0.708µM	–	?	1.58µM
CCOC(=O)/C(=N/Nc1ccccc1)c1csc(Nc2ccccc2)n1	–	?	–	–	–	–
Fc1cc(Cl)c(OCc2noc(-c3ccsc3)n2)c(Cl)c1	·	?	3.16µM	·	–	?
O=C(Nc1nc2ccccc2[nH]1)c1ccccc1	4µM	1.5µM	1.6µM	11µM	0.52µM	?
COC(=O)CSc1nnc(SCc2ccc(Cl)cc2)s1	–	17µM	–	–	–	–
Cc1ccsc1/C=C/c1ccc2ccccc2n1	0.89µM	1.7µM	2.2µM	11µM	?	2µM
Cc1cc(NC(=O)c2cnn3cccnc23)no1	?	?	?	–	4.11µM	?
COc1ccc2nc(-c3ccccc3)cc(OC)c2c1	?	12µM	–	–	?	–
COc1ccc(Br)cc1CNC(=O)c1cnc2sc(N3CCCCCC3)nn2c1=O	·	–	·	·	·	·
CCOc1ccc(-c2nnc(-c3ccncc3)o2)cc1	?	9.53µM	1.58µM	–	–	1.78µM
O=C(c1cnn(-c2ccccc2)c1)c1cc(F)ccc1O	·	13.5µM	?	·	?	?
COc1ccc(N2CCN(CC(O)COc3ccc(C(C)C)c(C)c3)CC2)cc1 (stereo unspecified)	–	–	·	·	·	·
CCCn1cc(S(=O)(=O)c2cccc(Cl)c2)c(=O)c2cc(F)c(N3CCCC3)cc21	·	–	·	·	·	·
CCCCCN(C(=O)CCC(=O)OCC(=O)N1CCCC(C)C1)c1c(N)n(CCCC)c(=O)[nH]c1=O (stereo unspecified)	·	–	–	·	–	–
CC(=O)Nc1ccc(S(=O)(=O)Nc2nc3cc4c(cc3nc2Cl)OCCO4)cc1	·	19µM	–	·	–	–
O=C(CCc1nnc(CCCCc2ccccc2)o1)NCCn1cccn1	–	–	–	–	–	–
CC1CCN(C(=O)c2cc3c(ccc4ccccc43)o2)CC1	·	0.76µM	0.28µM	·	1µM	0.45µM
COc1ccc(C(=O)NNC(=O)COC(=O)c2sccc2C)cc1	·	·	–	·	–	–
SMILES	SMN2 splice enh	FLuc modulator	Rab9 prom act	Luc counter	ELG1 genotoxic	NPC1 prom act
CCOc1ccc(C(=O)Nc2ccc3c(c2)CCCN3S(=O)(=O)c2ccc(C)cc2)cc1	·	–	·	·	·	·
O=C1C2C3C=CC(CC3)C2C(=O)N1/N=C/c1c[nH]c2ccccc12 (stereo unspecified)	–	9.5µM	?	–	–	?
CCc1ccc(-n2c(SCc3nc(-c4cc(OC)ccc4OC)no3)nnc2-c2ccccc2)cc1	–	–	·	·	·	·
CCOC(=O)c1ccc(NC(=O)CCc2nc(-c3ccc(C)cc3)no2)cc1	–	–	–	–	23.1µM	–
COc1c(C)cccc1C(=O)Nc1ccc(OCC(=O)N2CCOCC2)cc1C	·	13µM	–	·	–	–
CC1=NOC(=O)/C1=C\c1ccc(-c2ccc(Cl)c(C(=O)O)c2)o1	–	19µM	–	–	–	–
CCOC(=O)C1CCCN(Cc2cn3c(-c4cccc(Br)c4)nnc3s2)C1 (stereo unspecified)	–	–	·	·	·	·
O=C(O)c1ccc(Nc2nc(-c3cccnc3)cs2)cc1O	·	12µM	–	·	–	–
Cc1ccsc1CN(Cc1ccco1)C(=O)c1ccc(Cl)cc1	–	–	·	·	·	·
Cc1nn(-c2ccc(S(=O)(=O)O)cc2)c(O)c1N=Nc1ccc(-c2ccc(N=Nc3ccc4c(S(=O)(=O)O)cc(S(=O)(=O)O)c(N)c4c3O)c(O)c2)cc1O.[Cu].[Cu]	–[9.22 µM]	·	·	–[7.66 µM]	·	·
CC(=O)Nc1nnc(-c2ccc3c(c2)CCCC3)o1	?	12µM	3.98µM	–	?	?
COC(=O)Cc1ccc(NC(=S)NCCC(C)C)cc1	–	17µM	–	–	–	–
O=C(Cc1c(F)cccc1Cl)Nc1ccncc1	–	–	–	–	–	–
COCCNc1ncnc2c1cnn2-c1ccc(Cl)cc1	·	7.6µM	1.8µM	·	·	1.8µM
CCOC(=O)[C@@H]1[C@H]2COc3ccccc3[C@@H]2N2C(=O)N(c3ccc(OC)cc3)C(=O)[C@@]12C	·	–	–	·	–	–
CCOc1ccc(NC(=O)C(C)n2c(=O)cc(C)c3c(C)nn(-c4ccccc4)c32)cc1 (stereo unspecified)	·	–	·	·	·	·
CCC1CCCCN1CCCNC(=O)Cn1ncn2nc(-c3ccc(OC)cc3)cc2c1=O (stereo unspecified)	·	23.9µM	?	·	?	–
CCCCCc1ccc(-c2ccc(=O)[nH]n2)cc1	–	19µM	–	–	–	–
Cc1ccc(OCc2nc(-c3ccccc3)no2)c(C)c1	10µM	3µM	2.2µM	–	3.2µM	2.2µM
COc1ccc(-c2cc(C(=O)OCc3ccccn3)c3ccccc3n2)cc1	·	6.75µM	–	·	–	–
Cc1nc(-c2cccc(NC(=O)COc3ccc(Cl)cc3)c2)cs1	·	13µM	–	·	–	–
O=C(Nc1ccc2nn(-c3ccc(F)cc3)nc2c1)c1cccnc1	–	–	–	–	–	–
CN(C)c1oc(-c2cccs2)nc1C#N	–	–	–	–	–	–
CC(C)Sc1nnc(NC(=O)c2ccco2)s1	·	17µM	?	–	?	?
Cc1ccc(OCC(=O)Nc2ccon2)c([N+](=O)[O-])c1	·	8.49µM	3.16µM	·	10.3µM	3.16µM
SMILES	SMN2 splice enh	FLuc modulator	Rab9 prom act	Luc counter	ELG1 genotoxic	NPC1 prom act
Cc1cc(-c2ccc(Cl)cc2)n2nc(C)cc2n1	·	–	–	·	–	–
O=C(Nc1ccccc1F)N1CCc2ccccc2C1	·	15.1µM	2.82µM	·	18.3µM	1.26µM
Cc1ccc(NC(=O)CN2CCOCC2)cc1C	·	–	–	·	–	–
CC1CCN(S(=O)(=O)c2ccc3c(c2)N(CC(=O)N(C)Cc2ccccc2)C(=O)CO3)CC1	·	–	·	·	·	·
COc1ccc(-c2cc(C(=O)NCC3CCCO3)c3ccccc3n2)c(OC)c1 (stereo unspecified)	·	–	–	·	–	–
CCN(C(=O)c1cn(-c2cccc(OC)c2)c(=O)c2ccccc12)c1ccccc1C	·	–	·	·	·	·
Cc1ccc(Nc2nnc(SCC(=O)NCc3ccco3)s2)cc1	–	13µM	–	–	–	–
Cc1cc(C(=O)CSc2nnnn2C)c(C)n1CCc1ccc(F)cc1	–	–	–	–	–	–
